# PubChem BioAssay (Tox21)
# Records with an inconclusive call do not appear. Calls of active or inactive are those of the source. The call rests on the fitted dose curve; in most records, active means well fitted activation curve with a large enough effect in the repeat runs; inconclusive means weak or mixed curves; inactive means flat fitted curve, though single readings scatter.
# Experiment: Caspase-3/7 induction in HepG2 cells by small molecules, qHTS assay (AID 1346978); further: nearly all actives have a fitted effect of over 15% in size
# Conditions: HepG2 caspase-3/7 activation, Caspase-Glo luminescence, 17 h; series mostly up to 92.4 µM; caspase activation: at the top concentration
# From the text: National Center for Advancing Translational Sciences [NCATS] NIH Chemical Genomics Center [NCGC] U.S. Environmental Protection Agency [EPA] National Institutes of Environmental Health Sciences [NIEHS] National Toxicology Program [NTP] Assay overview: Apoptosis is a process of programmed cell death and plays a central role in the development of multicellular organisms. It is a highly regulated process and induces cell death by activating caspases, which are the members of cysteine aspartic acid-specific protease (caspase) family. Caspases involved in apoptosis are classified by their mechanism of action as initiator caspases (caspase-2, -8, -9 and -10) and executioner caspases (caspase-3, -6, and -7). Inhibition of apoptosis results in number of cancers, autoimmune diseases, inflammatory diseases and viral infection. To identify small molecule compounds that induce apoptosis, a homogeneous, luminescent Caspase-Glo 3/7 assay was used. Wild type HepG2 cells were used to screen Tox21 libraries for identifying caspase-3/7 activity inducers.
# Assay Protocol Summary: HepG2 cells were dispensed at 2,000 per well in 5uL of culture medium into white solid bottom 1536-well plates (Corning Life Sciences, Corning, NY) using a Multidrop Combi (Thermo Scientific, Waltham, MA) dispenser. The assay plates were incubated at 37 C and 5% CO2 for 5hr, and then 23nL of compounds dissolved in DMSO and positive control were transferred using a Pintool station (Wako, San Diego, CA). The assay plates were incubated at 37C and 5% CO2 for 17hr. For caspase-3/7 activity read, 4uL of Caspase-Glo 3/7 reagent (Promega Corporation, Madison, WI) was added to each well of the assay plates using Flying Reagent Dispenser (FRD, Aurora Discovery, San Diego, CA) and incubated the assay plates at room temperature for 30min. The luminescence signal was quantified using a ViewLux plate reader (Perkin Elmer, Shelton, CT).
# On the % scale 0 is the no-effect control and ±100 the full control effect.
row,Structure (SMILES),caspase activation
1,CCCCCCCCOS(=O)(=O)O,-0.402% (inactive)
2,CO[C@@H]1[C@@H](OC(N)=O)[C@@H](O)[C@H](Oc2ccc3c(O)c(NC(=O)c4ccc(O)c(CC=C(C)C)c4)c(=O)oc3c2C)OC1(C)C,3.02% [at 42.5 µM] (inactive)
3,CCN(C)C(=O)Oc1cccc([C@H](C)N(C)C)c1,0.157% [at 42.5 µM] (inactive)
4,CCCCCCCCCCCCCC,-0.236% (inactive)
5,CCn1ccc(NS(=O)(=O)c2ccc(N)cc2)nc1=O,-0.625% [at 42.5 µM] (inactive)
6,COCCOCCOCCOCCO,-0.488% (inactive)
7,O=C1O[C@@H]2[C@@H](O)[C@H](O)O[C@@H]2[C@H]1O,-1.37% (inactive)
8,CCOC(=O)c1ncn2c1CN(C)C(=O)c1cc(F)ccc1-2,0.102% [at 42.5 µM] (inactive)
9,CC(CO)c1ccccc1 (stereo not given),0.853% (inactive)
10,CCOC(=O)c1ccc(OC(=O)CCCCCN=C(N)N)cc1,-5.4% [at 42.5 µM] (inactive)
11,CC(C)CC(=O)O,1.37% (inactive)
12,O=S(=O)(O)c1ccc2cc(O)c(S(=O)(=O)O)cc2c1,-1.45% (inactive)
13,CCCC(=O)C(C)=O,-0.217% (inactive)
14,NCCN1CCOCC1,0.653% (inactive)
15,N[C@@H](CCC(=O)Nc1ccc([N+](=O)[O-])cc1)C(=O)O,0.152% (inactive)
16,CC(C)C(=O)OCc1cccc(OC(=O)[C@@H]2N3C(=O)[C@@H](NC(=O)Cc4ccccc4)[C@H]3SC2(C)C)c1,0.284% [at 42.5 µM] (inactive)
17,COc1ccc(C2CNC(=O)C2)cc1OC1CCCC1 (stereo not given),0.868% [at 42.5 µM] (inactive)
18,O=C(NCC(O)CO)c1c(I)c(C(=O)NCC(O)CO)c(I)c(N(CCO)C(=O)CO)c1I (stereo not given),0.289% [at 42.5 µM] (inactive)
19,CCCOC(=O)C(C)O (stereo not given),1.62% (inactive)
20,c1ccc2c(c1)ccc1c3ccccc3ccc21,2.45% [at 42.5 µM] (inactive)

row,Structure (SMILES),caspase activation
1,CC(=O)NCc1c(I)c(NC(C)=O)c(I)c(C(=O)O)c1I,1.96% [at 42.5 µM] (inactive)
2,COC(=O)CCc1ccc(OCC(O)CNC(C)C)cc1 (stereo not given),-1.25% [at 42.5 µM] (inactive)
3,COc1cc(C(=S)N2CCOCC2)cc(OC)c1OC,1.55% [at 42.5 µM] (inactive)
4,C[C@@H](O)[C@H]1C(=O)N2C(C(=O)O)=C(SCCN=CN)C[C@H]12,-0.152% [at 42.5 µM] (inactive)
5,C=C(C)C(=O)OCC(C)(C)COC(=O)C(=C)C,0.792% (inactive)
6,CC(C(=O)O)c1ccc2c(c1)CC(=O)c1ccccc1S2 (stereo not given),-0.214% [at 42.5 µM] (inactive)
7,O=C1CC(c2ccc(Cl)cc2)CC(=O)N1,0.586% [at 42.5 µM] (inactive)
8,C=C(C)C1CCC(C)(O)CC1 (stereo not given),-0.534% (inactive)
9,COc1nccnc1NS(=O)(=O)c1ccc(N)cc1,0.0223% [at 42.5 µM] (inactive)
10,C=COCCOCCOCCOC=C,-0.96% (inactive)
11,Cc1ccc2ccc(Cl)cc2n1,3.42% [at 42.5 µM] (inactive)
12,COCCc1ccc(OCC2CO2)cc1 (stereo not given),-0.981% [at 42.5 µM] (inactive)
13,CN=C(NC#N)Nc1ccc(C2=NNC(=O)CC2C)cc1 (stereo not given),0.253% [at 42.5 µM] (inactive)
14,CC(=O)c1ccc2c(c1)Cc1ccccc1-2,-5.01% (inactive)
15,CC(=C(CCOC(=O)C(C)C)SSC(CCOC(=O)C(C)C)=C(C)N(C=O)Cc1cnc(C)nc1N)N(C=O)Cc1cnc(C)nc1N,-1% [at 42.5 µM] (inactive)
16,O=C(O)c1ccc(Cl)cc1Cl,-1.26% (inactive)
17,CC1=C(C(=O)O)N2C(=O)[C@@H](NC(=O)[C@H](N)c3ccc(O)cc3)[C@H]2SC1,0.216% [at 42.5 µM] (inactive)
18,Oc1ccccc1-c1nnco1,0.631% [at 42.5 µM] (inactive)
19,COc1ccc(S(=O)(=O)N2c3ccc(Cl)cc3[C@@](O)(c3ccccc3Cl)[C@H]2C(=O)N2CCC[C@@H]2C(N)=O)cc1OC,0.732% [at 42.5 µM] (inactive)
20,CN(CCOc1ccc(NS(C)(=O)=O)cc1)CCc1ccc(NS(C)(=O)=O)cc1,-0.0397% [at 42.5 µM] (inactive)
